Experimental data as given in publication PMC5540273 (PLoS ONE, 2017).

These compounds were tested on CSNK1D. Conditions: concentration: 1 μM, replicates: in singlicate; n = 1.
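Note: KINOMEscan kinase panel screen.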

SMILES | %Inh [%]
Oc1cc(Nc2ccnc3cc(I)ccc23)ccc1F [GW552771] | 20
CC(C)c1nc(-c2cccc(NS(=O)(=O)c3c(F)cccc3F)c2F)c(-c2ccnc(Nc3ccc(N4CCOCC4)nc3)n2)s1 [GSK2008607] | 0
CCn1c(-c2nonc2N)nc2c(C#CC(C)(C)O)nc(OC[C@H](N)c3ccccc3)cc21 [GSK943949] | 0
CC(C)(C)c1ccc2nccc(Nc3cccc(O)c3)c2c1 [GW856795] | 0

These compounds were tested on CSNK1E. Conditions: concentration: 1 μM, replicates: in singlicate; n = 1.

SMILES | %Inh [%]
CN1CCN(CCCNc2nccc(-c3c(-c4ccc(F)cc4)nn4cc(C(F)(F)F)ccc34)n2)CC1 [GW621581] | 92.9
C[C@@H]1CC[C@@H](C(=O)Nc2ccccc2)CN1c1cc(-c2ccc3c(N)n[nH]c3c2)nc(N)n1 [GSK2286062] | 0
Cl.Cl.NCC(NCc1ccc(-c2ccnc3[nH]ccc23)s1)c1ccccc1 (stereo not drawn) [GSK1321565] | 64
Nc1n[nH]c2cnc(-c3ccccc3)cc12 [SB-642124] | 16
COc1cccc(NC(=O)NC2CCN(c3ccnc(Nc4cc(OC)c(OC)c(OC)c4)n3)C2)c1 (stereo not drawn) [GSK1379763] | 0
COc1cccc(C(=O)Nc2cccc(Oc3ccc4nc(NC(=O)C5CC5)cn4n3)c2)c1 | 19
c1ccc(-c2n[nH]cc2Nc2ccnc3ccccc23)nc1 [GW694077] | 63
O=C(Nc1cccc(-c2nn3ccccc3c2-c2ccnc(Nc3cccc(C(F)(F)F)c3)n2)c1)c1c(F)cccc1F [GSK292658] | 46
CSc1cccc2c(-c3ccncn3)c(-c3ccc(F)cc3)nn12 [GW514786] | 69
COc1ccc(CNC(=O)NC2CCN(c3ccnc(Nc4ccc(F)cc4)n3)CC2)cc1 [GSK1379788] | 63
COCCOCCOc1cc2ncc3c4ccc(C#N)cc4[nH]c3c2cc1OC | 2
FC(F)(F)c1ccc(/C=C/c2cncnc2Nc2ccc3[nH]c(Cc4ccccc4)nc3c2)cc1 [GW709199] | 28
COc1cc(Nc2nccc(N3CCC(NC(=O)Nc4cccc(C(C)=O)c4)C3)n2)cc(OC)c1OC (stereo not drawn) [GSK1379753] | 18
O=C(O)C(F)(F)F.O=C(O)C(F)(F)F.O=c1[nH]ccc2nc(N[C@@H]3CCCNC3)nc(Nc3ccc(S(=O)(=O)N4CCOCC4)cc3)c12 [GSK2177277] | 99.9
Cc1ccc(C(=O)N2CC[C@@H](O)C2)cc1-n1c(C)cc(OCc2ccc(F)cc2F)c(Br)c1=O | 0
Cl.c1ccc(-c2ccc3c(Nc4ccc5[nH]ccc5c4)ccnc3c2)nc1 [GW440138] | 27
CCCCc1nn2ncccc2c1-c1ccnc(Nc2ccc(N3CCN(C)CC3)cc2)n1 [GW684941] | 99.4
COc1ccc(Nc2nccc(NCCNC(=O)c3cc4ccccc4s3)n2)cc1 [GSK1379896] | 16
COc1ccc(Nc2nccc(N3CCC(NC(=O)Nc4cccc(OC)c4)C3)n2)cc1 (stereo not drawn) [GSK1379742] | 34
O=C(Nc1ccccc1F)NC1CCN(c2ccnc(Nc3ccc(F)cc3)n2)CC1 [GSK1379800] | 60
Cn1cc(-c2ccc3c(c2)CCN3C(=O)Cc2cccc(F)c2)c2c(N)ncnc21 [GSK2603358] | 77
CCc1ccc(-c2ccc3c(c2)-c2c(cnn2C)S(=O)(=O)N3C)cc1 | 1
COc1cc(Nc2nccc(-c3c(-c4cccc(NC(=O)c5c(F)cccc5F)c4)nn4ccccc34)n2)cc(OC)c1OC [GSK323521] | 43
O=C(Nc1cccc(Oc2ccc3nc(NC(=O)C4CC4)cn3n2)c1)c1ccccc1C(F)(F)F | 20
O=c1[nH]cc(-c2ccc(N3CCOCC3)cc2)c2sc(-c3cn[nH]c3)cc12 [GSK2276055] | 94.4
Cc1cccc(Nc2nc(N[C@H]3CCNC3)ncc2C(N)=O)c1.Cl [GSK2197149] | 86
Nc1ncc(-c2cccnc2)c2scc(-c3ccc4c(c3)CCN4C(=O)Cc3ccccc3)c12 [GSK683281] | 35
Cl.Cl.NCC(C(=O)Nc1cc(Br)c(-c2ccnc3[nH]ccc23)s1)c1ccccc1 (stereo not drawn) [GSK1269851] | 28
Fc1ccc(-c2ncn(C3CCNCC3)c2-c2ccnc(Oc3ccc(-c4ccccc4)cc3)n2)cc1 [SB-245391] | 99.5
